Rows were chosen to be rich in hits. Some 3.6% of all compounds tested hit in one or more screens of this group.
KKLEB cytotox: cytotoxicity in KKLEB CF airway cells, primary screen, cytotoxicity control for CF NF-kB inhibitor project, cell-based, uHTS, fluorescence assay plates. KKLEB CF airway cells viability, ATPlite luminescence, overnight; hits give low values; cells stimulated with P. aeruginosa culture filtrate. activity change (cytotoxicity), % at 5 µM. 360,000 tested, 0.36% active. AID 602141, 2011;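 active = corrected activity change at or below -50% at 5 µM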
LGR2 inh: inhibitors of bursicon-induced LGR2 CRE-luciferase signal, primary screen, cell-based, HEK293, CRE-luciferase reporter, bursicon stimulation; Drosophila bursicon receptor LGR2 (rickets); bursicon-stimulated, 4 h; inhibition, % at 9.99 µM; 380,000 tested, 0.35% active; AID 720647, 2013;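 active = drop in luminescence signal, shown as inhibition above about 50% in the replicate tests, limit read from the data, passing the limit was not always enough; inconclusive = probably only some replicates passing the limit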;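 also: agonist challenge used bursicon conditioned medium at about half maximal strength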
Mdm2 MdmX PPI: inhibitors of human Mdm2-MdmX association, primary screen, cell-based, luminescence, split luciferase, SaOS-2, uHTS | 330,000 tested, 3% active | inhibition, % at 8 µM | SaOS-2 split-luciferase Mdm2/MdmX complementation;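 active = inhibition of at least 50% at 8 µM in the primary screen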
Target sequence (O15151 whole entry, looked up): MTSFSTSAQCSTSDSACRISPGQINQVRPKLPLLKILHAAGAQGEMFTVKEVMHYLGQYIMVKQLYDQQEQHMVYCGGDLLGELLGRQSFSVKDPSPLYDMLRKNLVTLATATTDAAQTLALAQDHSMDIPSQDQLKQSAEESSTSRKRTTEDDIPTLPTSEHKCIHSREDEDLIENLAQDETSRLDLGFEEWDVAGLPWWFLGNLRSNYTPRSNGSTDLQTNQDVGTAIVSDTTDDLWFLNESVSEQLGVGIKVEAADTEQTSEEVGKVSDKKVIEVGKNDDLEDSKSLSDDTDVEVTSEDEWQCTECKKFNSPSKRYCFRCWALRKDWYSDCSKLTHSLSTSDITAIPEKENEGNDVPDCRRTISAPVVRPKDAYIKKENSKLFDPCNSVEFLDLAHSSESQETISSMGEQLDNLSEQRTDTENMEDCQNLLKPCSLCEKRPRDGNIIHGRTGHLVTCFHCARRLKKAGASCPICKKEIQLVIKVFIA
Target sequence (Q00987 whole entry, looked up): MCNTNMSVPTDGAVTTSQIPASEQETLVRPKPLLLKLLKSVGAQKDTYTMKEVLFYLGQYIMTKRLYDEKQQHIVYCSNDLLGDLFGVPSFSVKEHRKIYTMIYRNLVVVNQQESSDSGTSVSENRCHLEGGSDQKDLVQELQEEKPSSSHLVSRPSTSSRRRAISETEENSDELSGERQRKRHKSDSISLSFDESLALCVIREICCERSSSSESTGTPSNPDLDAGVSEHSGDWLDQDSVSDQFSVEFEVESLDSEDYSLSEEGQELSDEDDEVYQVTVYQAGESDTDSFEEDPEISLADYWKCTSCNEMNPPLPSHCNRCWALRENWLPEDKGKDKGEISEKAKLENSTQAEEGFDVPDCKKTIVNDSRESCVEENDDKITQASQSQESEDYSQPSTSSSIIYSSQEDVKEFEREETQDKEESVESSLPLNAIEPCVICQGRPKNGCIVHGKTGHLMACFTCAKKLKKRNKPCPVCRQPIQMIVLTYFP
HSP90 refold inh: HSP90 inhibitors, primary screen, cell lysate, luminescence | Rabbit reticulocyte lysate, luciferase refolding luminescence, 3 h | AID 1789, 2009 | Heat shock protein HSP 90 (rabbit reticulocyte lysate; luciferase refolding) | 290,000 tested, 0.91% active | inhibition, % at 5.6 µM;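 active = inhibition above the screen-wide mean plus 3 SD, computed separately per campaign, cut at about 16% in these data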;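 also: inhibitors lower the luminescence because luciferase stays unfolded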
Peg3 prom inh: Peg3 promoter-driven luciferase inhibitors, primary screen, cell-based, HeLa, luciferase luminescence | HeLa PEG-Prom luciferase reporter, overnight | inhibition, % at 20 µM | 360,000 tested, 1.7% active | AID 588405, 2011;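 active = inhibition of at least 50% at 20 µM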
CF NFkB inh: inhibitors of PAF-induced NF-kB signaling, primary screen, cell-based, GFP fluorescence, uHTS | 360,000 tested, 0.86% active | KKLEB NF-kB-GFP reporter, GFP fluorescence overnight | AID 588850, 2011 | inhibition, % at 5 µM;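 active = at least 50% inhibition at 5 µM, scaled per plate between neutral and stimulator controls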;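 also: PAF is a Pseudomonas aeruginosa culture filtrate used as stimulus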
Mdm2-MdmX conf: Mdm2-MdmX complex disruptors, retested hits, confirmation, luminescence, single concentration | shares compounds with Mdm2 MdmX PPI | Mdm2-MdmX binding, luminescent assay | inhibition, % at 8 µM | 10,000 tested, 55% active; in the data active = inhibition above about 40%
Full FLuc ctr: full-length luciferase signal inhibition, confirmation, counter-screen for Mdm2/MdmX interaction inhibitor project, cell-based, single concentration, SaOS-2. inhibition, % at 8 µM. shares compounds with Mdm2 MdmX PPI. SaOS-2 full-length luciferase counterscreen, luminescence. 6,200 tested, 77% active. AID 504607, 2011;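 active = mean inhibition at 8 µM reaching about 37%, which flags the compound as non-specific, limit read from the data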;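 also: p53-null SaOS-2 cells with luciferase driven by a doxycycline-inducible promoter; compound on cells about two nights before reading with doxycycline added after day one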
Of the large screens only hits and unclear results are named; the others gave an inactive call (follow-up assays come after a bar, where shown).

C(=N\n1cnnc1)/c1cn(Cc2ccccc2)c2ccccc12	none
COc1ccc(Cn2c(SCc3ccccc3C)nc3cc(OC)c(OC)cc3c2=N)cc1	Mdm2 MdmX PPI 96.9, Peg3 prom inh 102.0 (no result: LGR2 inh) | Mdm2-MdmX conf 52.4 | Full FLuc ctr 48.4
Cc1ccc2nc(NNC(=O)c3ccc(S(=O)(=O)N4CCc5ccccc5C4)cc3)sc2c1	Mdm2 MdmX PPI 74 | Mdm2-MdmX conf 88 | Full FLuc ctr 63
COc1ccc(C(=O)NC(=S)NNC(=O)c2ccc3ccccc3n2)cc1	Mdm2 MdmX PPI 56 | Mdm2-MdmX conf inactive | Full FLuc ctr 52
CC(CCc1ccc(O)cc1)NCCC(c1ccccc1)c1ccccc1 (stereo not drawn)	Mdm2 MdmX PPI 51 | Mdm2-MdmX conf inactive
O=C(CN1C(=O)/C(=C/c2ccc(F)cc2)SC1=S)N1CCN(CCc2ccccn2)CC1	Mdm2 MdmX PPI 60.5, Peg3 prom inh 51.3 | Mdm2-MdmX conf inactive
CCN(CC)CCn1nc2c3c(cccc3c1=O)-c1ccccc1-2	Mdm2 MdmX PPI 83, Peg3 prom inh 106 (no result: LGR2 inh) | Mdm2-MdmX conf 83 | Full FLuc ctr inactive
O=[N+]([O-])c1cc([N+](=O)[O-])c2cc3ccccc3nc2c1	Mdm2 MdmX PPI 82, Peg3 prom inh 92, CF NFkB inh 84 | Mdm2-MdmX conf inactive
CCOC(=O)c1cc(NC(=O)c2ccc(C)cc2)c(=O)oc1C(F)(F)F	none
CC1(C)CC(=O)C(C=Nc2ccc(O)c(N=CC3=C(O)CC(C)(C)CC3=O)c2)=C(O)C1	none
O=C(Cn1nc(-c2ccccc2)ccc1=O)Nc1ccc(-n2cnnn2)cc1	none
CC1CC1C(=O)Nc1nc(-c2ccccn2)cs1 (stereo not drawn)	none (no result: LGR2 inh)
COc1ccc(NC(=O)Nc2ccc3c(c2)C(=O)N([C@H](C)CO)C[C@H](C)[C@@H](CN(C)CC2CCCCC2)OCCCC[C@H](C)O3)cc1	none (no result: KKLEB cytotox, Mdm2 MdmX PPI, HSP90 refold inh, Peg3 prom inh, CF NFkB inh)
O=[N+]([O-])c1c(Nc2ccccc2O)cc(Cl)c2nonc12	Mdm2 MdmX PPI 95, Peg3 prom inh 100, CF NFkB inh 80 | Mdm2-MdmX conf 100 | Full FLuc ctr 54
COc1ccc(C(=O)O/N=C(\N)c2ccc(Cl)cc2)cc1	Mdm2 MdmX PPI 100 | Mdm2-MdmX conf inactive | Full FLuc ctr 163
COc1cc([C@@H]2c3cc4c(cc3[C@@H](O[C@@H]3O[C@@H]5CO[C@@H](C)O[C@H]5[C@H](O)[C@H]3O)[C@H]3COC(=O)[C@H]23)OCO4)cc(OC)c1O	Mdm2 MdmX PPI 78 (no result: HSP90 refold inh) | Mdm2-MdmX conf 60 | Full FLuc ctr inactive
Cc1cc(=O)oc2cc(OCC(=O)N3CC(C)OC(C)C3)ccc12 (stereo not drawn)	none (no result: KKLEB cytotox, Peg3 prom inh, CF NFkB inh)
O=C(C1CCCN(c2ncnc3c2nc2n3CCCCC2)C1)N1CCN(c2ccc(F)cc2)CC1 (stereo not drawn)	none
O=C(C[C@H]1C[C@@H]2c3cc(NC(=O)CC4CC4)ccc3O[C@@H]2[C@@H](CO)O1)NCc1ccc2c(c1)OCO2	none (no result: KKLEB cytotox, Mdm2 MdmX PPI, HSP90 refold inh, Peg3 prom inh, CF NFkB inh)
COc1cc(/C=C2\CC/C(=C\c3cc(OC)c(OC)c(OC)c3)C2=O)cc(OC)c1OC	none
CC(=O)c1ccc(OCCCC(=O)NNC(=O)c2ccccn2)cc1	Mdm2 MdmX PPI 63 (no result: HSP90 refold inh) | Mdm2-MdmX conf inactive
CCn1c(=O)c(CCC(=O)N2CCN(c3ccccn3)CC2)c(C)c2c(C)nn(-c3cccc(C)c3)c21	Mdm2 MdmX PPI 53 | Mdm2-MdmX conf inactive
Cc1csc(NC(=O)CSc2nnc3c4ccccc4nc(C(C)(C)C)n23)n1	Mdm2 MdmX PPI 69 | Mdm2-MdmX conf 60 | Full FLuc ctr 57
O=C(c1cccc(N2CCCC2=O)c1)N1CCN(c2cccc(Cl)c2)CC1	Mdm2 MdmX PPI 57.3 (no result: LGR2 inh) | Mdm2-MdmX conf 68.3 | Full FLuc ctr 48.4
O=C1CN(C(=O)COc2cccc(F)c2)c2ccccc2N1	none (no result: KKLEB cytotox, Peg3 prom inh, CF NFkB inh)
CCc1nc(N2CCN(C(=O)c3ccccc3)CC2)c2c3c(sc2n1)CCCC3	none
COc1ccccc1-n1cc([C@@H]2C[C@H]3CN(c4ccccc4)C(=O)[C@]34CCCN24)cn1	KKLEB cytotox -56, Mdm2 MdmX PPI 77, Peg3 prom inh 98, CF NFkB inh 86 | Mdm2-MdmX conf inactive
CCn1cc(Cl)c(C(=O)N2N=C(c3ccc4ccccc4c3)CC2c2ccccc2O)n1 (stereo not drawn)	Mdm2 MdmX PPI 69 | Mdm2-MdmX conf 40 | Full FLuc ctr 57
O=C(CSc1ccc2c(c1)OCCO2)Nc1ccc(Cl)cn1	none (no result: LGR2 inh)
Cc1ccc(S(=O)(=O)Nc2cccc3ncccc23)cc1	none
CC(=O)N(C)C[C@H]1Oc2cc(-c3ccccc3C)ccc2S(=O)(=O)N([C@H](C)CO)C[C@@H]1C	none (no result: KKLEB cytotox, Mdm2 MdmX PPI, HSP90 refold inh, Peg3 prom inh, CF NFkB inh)
Cc1ccccc1N1CC(=O)N(c2ccccc2C)CC1=O	none (no result: LGR2 inh)
COc1ccc(S(=O)(=O)N(C)C[C@@H]2Oc3ccc(NC(=O)Cc4cn(C)c5ccccc45)cc3CC(=O)N([C@H](C)CO)C[C@@H]2C)cc1	none (no result: KKLEB cytotox, Mdm2 MdmX PPI, HSP90 refold inh, Peg3 prom inh, CF NFkB inh)
Cc1ccc(C(C)NC(=O)Cc2cccs2)cc1C (stereo not drawn)	none
O=[N+]([O-])c1ccc(/C=N/NC(=S)Nc2ccccc2F)o1	none
CO[C@H]1CN(C)C(=O)c2cc(NS(=O)(=O)c3ccc(Cl)cc3)ccc2OC[C@@H](C)NC[C@@H]1C	none (no result: KKLEB cytotox, Mdm2 MdmX PPI, HSP90 refold inh, Peg3 prom inh, CF NFkB inh)
COC(=O)c1sc2ccccc2c1NC(=O)c1ccc(S(=O)(=O)N2CC(C)CC(C)C2)cc1 (stereo not drawn)	none
CC1CCN(S(=O)(=O)c2ccc(C(=O)Nc3nnc(-c4ccco4)o3)cc2)CC1	Mdm2 MdmX PPI 54 | Mdm2-MdmX conf 48 | Full FLuc ctr inactive
C[C@@H]1CN([C@@H](C)CO)C(=O)c2cccc(NC(=O)C3CCOCC3)c2O[C@@H]1CN(C)Cc1ccc(Cl)c(Cl)c1	none (no result: KKLEB cytotox, Mdm2 MdmX PPI, HSP90 refold inh, Peg3 prom inh, CF NFkB inh)
Cc1ccc(N(C)S(=O)(=O)c2cccc(C(=O)Nc3nc4ccccc4[nH]3)c2)cc1	none
COc1ccc(S(=O)(=O)NCc2ccccn2)cc1NC(=O)c1ccccc1C	Mdm2 MdmX PPI 52 (no result: HSP90 refold inh) | Mdm2-MdmX conf 71 | Full FLuc ctr 63
O=C1/C(=C/c2ccc([N+](=O)[O-])cc2)C=C(c2ccccc2)N1c1ccc(O)cc1	Mdm2 MdmX PPI 61.4 | Mdm2-MdmX conf 57.9 | Full FLuc ctr 52.1
O=C(CCN1C(=O)/C(=C/c2ccc(F)cc2)SC1=S)NCCc1ccc(O)cc1	Mdm2 MdmX PPI 87.5, Peg3 prom inh 83.0 | Mdm2-MdmX conf 65.7 | Full FLuc ctr 41.6
COC(=O)c1cccc(NC(=O)c2ccc3c(c2)C(=O)N(CC2CCCO2)C3=O)c1 (stereo not drawn)	none (no result: LGR2 inh)
O=C(N/N=C/c1c[nH]c2ccccc12)c1cc(-c2cccc3ccccc23)n[nH]1	Mdm2 MdmX PPI 58 | Mdm2-MdmX conf inactive
